Source: PubChem BioAssay (The Scripps Research Institute Molecular Screening Center)
Shown are actives, neighbours in structure and some others; about 2.3% of the full set was active somewhere.
M1 ag: human M1 muscarinic receptor agonists, primary screen, Fluo-8 calcium fluorescence, CHO-K1 cells, HTS; 360,000 compounds, 0.33% hits; activation, % at 3 µM; CHO-K1 hM1, agonist mode; 0% DMSO, 100% acetylcholine EC100; Muscarinic acetylcholine receptor M1 (Homo sapiens), P11229;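 active means activation above the run's mean compound activation plus 3 SD, cut at about 16% in these data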;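 further: peak over basal fluorescence ratio within a 140 s kinetic read after compound addition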
Target sequence (P11229 whole entry, looked up): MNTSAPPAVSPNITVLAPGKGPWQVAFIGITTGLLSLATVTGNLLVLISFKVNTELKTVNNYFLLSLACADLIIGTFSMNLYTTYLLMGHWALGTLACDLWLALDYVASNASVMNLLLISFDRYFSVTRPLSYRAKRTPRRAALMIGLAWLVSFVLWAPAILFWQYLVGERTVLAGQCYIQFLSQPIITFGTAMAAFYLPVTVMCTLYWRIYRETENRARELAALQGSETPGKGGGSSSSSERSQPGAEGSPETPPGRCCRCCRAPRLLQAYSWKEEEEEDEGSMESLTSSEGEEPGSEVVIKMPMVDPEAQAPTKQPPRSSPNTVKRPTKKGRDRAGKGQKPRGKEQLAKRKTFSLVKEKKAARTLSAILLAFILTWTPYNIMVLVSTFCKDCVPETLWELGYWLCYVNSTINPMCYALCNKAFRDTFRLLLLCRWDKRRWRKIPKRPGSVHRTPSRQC
M1 PAM parental: nonselective calcium activators in parental CHO-K1 cells, primary screen, counter-screen for M1 PAM project, cell-based, Fluo-8 calcium fluorescence, full deck, 1536-well; activation, % at 3 µM; 360,000 compounds, 0.02% hits; ATP EC20; 0% at ATP EC20, 100% at ATP max;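 active means activation above the run cutoff, the mean activation of all test compounds plus 3 SD, cut at about 40% in these data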;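 further: peak over basal fluorescence ratio in a 140 s read after ATP addition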
CHO-K1 Ca antag: counter-screen for M1 antagonists: effect in parental CHO-K1 cells; inhibition, % at 3 µM; 360,000 compounds, 0.6% hits; ATP-induced calcium, Fluo-8 fluorescence; AID 602250;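 active means inhibition above a per-plate cutoff, the plate's mean sample inhibition plus 3 SD, cut at about 24% in these data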;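 further: 0% = DMSO plus EC80 ATP and 100% = DMSO alone without ATP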
M1 PAM: human M1 muscarinic receptor positive allosteric modulators, primary screen, CHO-K1 cells, Fluo-8 calcium fluorescence, 1536-well. Muscarinic acetylcholine receptor M1 (Homo sapiens), P11229. CHO-K1 hM1, ACh EC20; 0% = ACh EC20, 100% = maximal ACh. activation, % at 3 µM. 360,000 compounds, 0.088% hits. AID 588819, 2011; in the data active means activation above about 19%, passing the limit was not always enough
CHRM1 antagonist: human M1 muscarinic receptor antagonists, primary screen, CHO-K1 cells, Fluo-8 calcium fluorescence, 1536-well; Muscarinic acetylcholine receptor M1 (Homo sapiens), P11229; CHO-K1 hM1, ACh EC80 antagonist; inhibition, % at 3 µM; 360,000 compounds, 1.3% hits;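 active means percent inhibition above its own plate's cutoff, namely the mean of that plate's compound wells plus 3 SD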;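 further: peak over basal fluorescence ratio during 140 s after agonist addition; 0% = ACh EC80 plus DMSO and 100% = DMSO alone without agonist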
M1 ag parental: counter-screen for M1 agonists: effect in parental CHO-K1 cells | AID 602248, 2012 | activation, % at 3 µM | 360,000 compounds, 0.48% hits | Fluo-8 calcium fluorescence; scaled to maximal ATP response, vehicle zero; in the data active means activation above about 15%;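 further: untransfected CHO-K1 host cells lacking M1 receptor as counterscreen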
The depositor's hits bear a star; / = no result shown.

SMILES	M1 ag	M1 PAM parental	CHO-K1 Ca antag	M1 PAM	CHRM1 antagonist	M1 ag parental
O=C(Nc1ccccc1C(=O)N1CCCC1)c1ccccc1	16.1*	-14.3	15.3	5.1	16.1	0.3
COc1cccc(Cl)c1NC(=O)N1CCN(c2cc(C)nc3ccccc23)CC1	-9.2	14.8	-26.9	0.0	-7.9	-0.4
CCc1cc(C(=O)Nc2cc(S(=O)(=O)N(CC)CC)ccc2N2CCN(C)CC2)sc1C	-6.9	-12.0	-5.9	1.8	-3.4	0.0
CCN1C(=O)CC(C(=O)Nc2ccc(F)cc2)SC1=Nc1ccc2c(c1)OCO2 (centres undefined)	-1.4	14.6	10.3	-3.4	11.8	3.2
CN(C1CCCCC1)S(=O)(=O)c1cc2c(cc1Cl)NC(=O)CO2	-1.9	12.7	0.1	-5.9	10.3	1.2
CCC[C@@H]1C=C(C(=O)OCC)[C@H](c2ccccc2)N1S(=O)(=O)c1ccc(C)cc1	-3.1	6.0	8.2	-5.3	9.3	0.8
O=C1NC[C@H](c2ccccc2)OC(=O)[C@@H](Cc2ccc(F)cc2)C/C=C\C[C@H]1CC(=O)N(CCO)Cc1ccccc1	-1.8	2.4	-5.9	-14.4	34.1*	11.7
O=C(N/N=C/c1cccnc1)/C(=C\c1cccs1)NC(=O)c1ccccc1	-3.5	16.8	-0.9	-1.4	4.8	18.8*
COc1cc2c(cc1OC)CN(c1nc(CN3CCOCC3)nc3sc4c(c13)CCCC4)CC2	-10.8	-2.2	1.0	-7.4	10.4	1.8
CCN1/C(=C2\C(=O)N(c3ccccc3)N=C2C)C=Cc2cc(C)ccc21	19.6*	-10.9	15.4	-13.7	11.3	23.7*
NC(=O)c1ccsc1NC(=O)c1ccc([N+](=O)[O-])o1	-2.2	-9.1	-3.9	-2.9	7.3	0.1
Cc1noc(C)c1S(=O)(=O)N(C)C[C@H]1Oc2c(NS(=O)(=O)c3cn(C)cn3)cccc2C(=O)N([C@H](C)CO)C[C@@H]1C	-3.2	16.0	-7.8	6.4	-12.2	0.8
Cc1nn(C(C)C)c(C)c1CN1CCCC(C(=O)c2cccc(OC(C)C)c2)C1 (centres undefined)	-10.2	-5.1	11.1	-28.6	36.8*	1.1
Cc1cccc2sc(NNC(=O)c3ccc(S(=O)(=O)N4CCCC(C)C4)cc3)nc12 (centres undefined)	-1.1	-6.5	5.2	-15.9	67.0*	1.2
O=c1cc(-c2ccccc2)oc2cc(O)ccc12	-1.7	4.9	-3.0	0.4	-6.3	0.7
O=C(NC(NNc1ccc([N+](=O)[O-])cc1)(C(F)(F)F)C(F)(F)F)c1ccc(Cl)cc1	2.5	-9.2	21.4	-12.6	33.6*	8.7
CC[C@H](C)[C@H]1CNC(=O)C(=O)N1CC1CCN(CC2CCC(C)CC2)CC1 (some centres undefined)	-10.3	23.0	-23.8	4.1	-9.5	0.3
COCc1nc(-c2ccc(-c3ccccc3)nc2OC)no1	-2.7	15.9	-2.7	7.9	-19.9	0.4
NS(=O)(=O)c1ccc(NC(=S)N2CCN(Cc3ccc(Cl)c(Cl)c3)CC2)cc1	-12.9	19.0	2.3	3.2	5.5	19.0*
Cc1ccc(S(=O)(=O)Nc2cccc(C(=O)NCC(c3ccco3)N(C)C)c2)cc1F (centres undefined)	-7.2	11.5	-6.3	-25.4	43.1*	1.9
CCCN1C(=O)c2cccc3c(N4CCCCC4)ccc(c23)C1=O	-0.7	11.9	3.5	0.5	-1.6	4.3
O=C(NNC(=S)NC(=O)c1ccccc1Cl)c1cccc([N+](=O)[O-])c1	19.1*	-0.3	13.6	-7.8	16.9	1.7
Cc1onc(-c2ccccc2Cl)c1C(=O)N(C)CC(=O)Nc1ccc(F)c(F)c1F	-1.2	-9.2	0.0	-0.8	7.6	0.5
CCc1ccc(NC(=S)NC2CC3CCCC(C2)N3Cc2cccs2)cc1 (centres undefined)	0.8	-14.1	6.0	-22.0	26.8*	4.1
Cc1ccccc1OCC(=O)OC1CCN(C)CC1	-6.1	3.9	-9.1	-18.0	32.0*	0.2
SMILES	M1 ag	M1 PAM parental	CHO-K1 Ca antag	M1 PAM	CHRM1 antagonist	M1 ag parental
Cc1c(C(=O)Nc2ccc3c(c2)OCCO3)sc2nc(-c3ccccc3)cn12	0.2	-10.1	9.1	-24.5	41.7*	15.0
Cc1ccccc1-c1nc(CN(Cc2c(C)nn(C)c2C)C2CC2)c(C)o1	-5.2	-5.8	8.4	-0.6	6.5	0.7
CNC(=S)N1N=C(c2ccc(OC)cc2)CC1c1ccccc1Cl (centres undefined)	-7.7	-7.3	-6.4	-21.7	34.5*	1.2
COc1ccc(CN(CCNC(=O)CCCCC(=O)NCCN(Cc2ccc(OC)cc2)C(C)C)C(C)C)cc1	-7.1	21.0	-15.6	-26.4	73.5*	0.5
CCOC(=O)CN(C(=O)CNC(=O)c1ccco1)C(C(=O)NC1CCCCC1)c1cccs1 (centres undefined)	-0.9	16.2	-13.5	2.4	-0.6	2.5
O=C(N/N=C/c1ccncc1)c1cccc(S(=O)(=O)N2CCCC2)c1	-6.8	8.0	-1.9	3.7	-5.6	1.1
CN1C=CC(=C[N+](=O)[O-])N(C)C1=O	-4.4	6.4	-0.8	-1.3	-0.2	0.2
Cc1cc(C(=O)NC2CCCc3c2cnn3-c2cccc(C)c2C)n(C)n1 (centres undefined)	2.9	-19.7	29.6*	-7.0	34.5*	13.2
COc1ccc(C(=O)/C=C/c2ccc(N(C)C)cc2)c(OC)c1	69.2*	-24.6	45.0*	-19.9	53.0*	82.2*
CC(C)[C@H](NC(=O)c1ccccc1)C(=O)OCC(=O)c1c(N)n(C)c(=O)n(C)c1=O	-1.9	-15.6	0.1	-12.2	29.4*	0.7
COc1ccccc1C(=O)NC1CC2CCCC(C1)N2Cc1ccccc1 (centres undefined)	-9.0	12.2	-6.6	-24.1	39.0*	0.1
C=CCc1cc(Cl)ccc1OCCNCCCOC	-8.4	5.4	-10.1	-13.1	7.5	2.4
O=C(CCN1C(=O)/C(=C/C=C/c2ccccc2)SC1=S)Nc1nccs1	2.7	-5.9	25.8*	9.1	-4.9	-0.9
CCC(C)(C)c1ccc(OCCCC[n+]2cccc(C)c2C)c(C(C)(C)CC)c1	-8.0	11.4	13.2	-24.3	73.2*	25.5*
COc1cccc(NS(=O)(=O)NC(=O)c2cn(C)c3ccccc23)c1	-1.7	-3.1	13.4	2.3	-7.4	0.1
O=C(C[n+]1ccccc1)N1c2ccccc2Sc2ccccc21	-15.4	-5.6	-6.5	-38.3	100.2*	-0.2
O=C(NCC(F)(F)F)c1cc2c(c(-c3cccc(-c4ccccc4F)c3)n1)[C@@H](CCO)N(C(=O)CC1CC1)C2	/	-12.2	-1.8	/	/	1.8
CC(C)(C)c1ccc(-n2ncc3c2CCCC3NC(=O)CCn2cncn2)cc1 (centres undefined)	-5.0	-25.6	9.2	-22.6	54.2*	1.4
C=C1C(=O)[C@]23C[C@H]1CCC2[C@@]1(C)C(C[C@@H]3O)[C@](C)(C(=O)O)C[C@H](O)[C@@H]1O (some centres undefined)	-2.5	13.9	4.1	7.7	-4.8	0.9
